# Bioassay records: PubChem, National Center for Advancing Translational Sciences (NCATS)
# RECQ1 helicase: blocks DNA unwinding by human RECQ1 | hit rate 0.54% among 240,000 | Potency, µM (doses to about 57.3 µM), inactives show top-dose activity, negative = inhibition, most hits filed as inhibitors | AID 2549 | P46063 | RECQ1 DNA unwinding, red fluorescence kinetic read;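 also: potency is read from the fitted curve at half-maximal effect; plate controls were vehicle for no effect and no enzyme for full effect; nearly all actives have a fitted effect of over 30% in size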
#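 50 nM RECQ1T1 preincubated 15 min with compound in Tris pH 8.0 buffer with MgCl2, DTT, Tween-20 and 2.5 ug/ml poly(dI-dC); started with 200 nM TAMRA/BHQ-2 forked duplex and 2 mM ATP. Unwinding read as fluorescence (525/598 nm), two reads 2 h apart.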
# APEX1 inh: APE1 (human) endonuclease inhibition. P27695. recombinant APE1, TAMRA/BHQ-2 abasic DNA cleavage fluorescence. Potency, µM (titrated, usually from 65.8 µM), inactives show at the top dose activity change, negative = inhibition, most hits filed as inhibitors. hit rate 0.35% among 350,000;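 also: potency is read from the fitted curve at half-maximal effect; plate controls were vehicle for no effect and reference inhibitor for full effect; nearly all actives have a fitted effect of over 55% in size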
#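 Substrate: short duplex with […] THF abasic site, 5'-TAMRA and 3'-BHQ-2, 50 nM final. APE1 at 0.75 nM, preincubated 15 min RT with compound. Fluorescence increase from first to third read measured activity.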
# WRN helicase inh: blocks human WRN helicase | hit rate 0.46% among 360,000 | Potency, µM (top dose mostly 114 µM), for the others: at the top dose activity change, negative = inhibition, most hits filed as inhibitors | Q14191 | AID 651768 | WRN helicase unwinding, fluorescent forked duplex, kinetic; also: potency is read from the fitted curve at half-maximal effect; nearly all actives have a fitted effect of over 55% in size
#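 Screening of the MLSMR collection measured strand separation of a quenched forked DNA duplex (100 nM) by 20 nM WRN with 2 mM ATP, all final. Compounds were preincubated with enzyme 15 min at room temperature.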
# BLM helicase inh: Bloom syndrome helicase (human) inhibition | Potency, µM (series often up to 56.1 µM), for the others: at the top dose activity change, negative = inhibition, actives largely listed as inhibitors | hit rate 0.2% among 350,000 | recombinant BLM DNA unwinding, fluorescence dequenching;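 also: potency is read from the fitted curve at half-maximal effect; plate controls were vehicle for no effect and no enzyme for full effect; nearly all actives have a fitted effect of over 35% in size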
# FEN1 inh: blocks human flap endonuclease 1 | Potency, µM (series often up to 114 µM), for the others: at the highest dose activity change, negative = inhibition, hits mostly inhibitors | P39748 | AID 588795 | Recombinant FEN1 flap cleavage, fluorescence, 15 min | hit rate 0.35% among 390,000; also: potency is read from the fitted curve at half-maximal effect; nearly all actives have a fitted effect of over 65% in size
# Target sequence (P39748 whole entry, looked up): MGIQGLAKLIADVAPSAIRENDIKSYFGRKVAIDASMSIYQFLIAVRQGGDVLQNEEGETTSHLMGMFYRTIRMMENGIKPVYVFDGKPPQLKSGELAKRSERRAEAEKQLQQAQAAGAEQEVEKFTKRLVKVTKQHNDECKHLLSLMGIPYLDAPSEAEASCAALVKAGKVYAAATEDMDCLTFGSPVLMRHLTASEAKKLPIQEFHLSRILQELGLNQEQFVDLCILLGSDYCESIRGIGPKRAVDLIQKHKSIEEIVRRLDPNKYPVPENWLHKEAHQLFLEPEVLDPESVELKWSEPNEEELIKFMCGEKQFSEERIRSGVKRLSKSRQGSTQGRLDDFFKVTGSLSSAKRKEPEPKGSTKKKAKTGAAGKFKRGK
#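 Reaction started by adding substrate (50 nM final) to 10 nM enzyme after 15 min room-temperature compound preincubation. Reads at 0 and 15 min, with data normalized and fitted to a four-parameter Hill equation.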
# PI5P4Ka inh: inhibitors of human PI5P4K alpha; max response, %; PI5P4Kalpha enzyme, ADP-Glo luminescence, 60 min; active compounds read low; hit rate 1.2% among 330,000; P48426; active = max response of -50% or lower; inconclusive = between -30% and -50%; inactive = -30% or higher; also: value at the top dose of about 77 µM
# Target sequence (P48426 whole entry, looked up): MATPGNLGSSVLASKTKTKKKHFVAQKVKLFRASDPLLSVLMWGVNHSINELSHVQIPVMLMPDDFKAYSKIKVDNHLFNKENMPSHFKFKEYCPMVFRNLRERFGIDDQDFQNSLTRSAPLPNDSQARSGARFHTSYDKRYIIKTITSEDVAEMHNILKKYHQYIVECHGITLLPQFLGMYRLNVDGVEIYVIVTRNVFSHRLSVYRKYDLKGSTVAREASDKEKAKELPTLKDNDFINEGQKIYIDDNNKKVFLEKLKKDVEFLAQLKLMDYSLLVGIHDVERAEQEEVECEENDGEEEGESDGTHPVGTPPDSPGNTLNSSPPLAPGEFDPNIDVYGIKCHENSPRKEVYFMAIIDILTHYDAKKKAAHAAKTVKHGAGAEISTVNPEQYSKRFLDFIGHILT
#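 Human PI5P4Kalpha with substrate in 0.038 M HEPES pH 7.4, 0.28 mM EGTA, 0.1% CHAPS, 5% DMSO; reaction started with 5 microM ATP (final), 60 min at room temperature. ADP formed read by ADP-Glo luminescence.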
# Active calls of the source: *; i = inactive; ? = inconclusive; nt = no result given; ! = not confirmed by another sample; [ ] = remark or other dose. Compounds with a hit are over-represented: about 1.5% of the library has one in this group of screens. Unless noted, calls follow the shape of the dose curve; as a rule, active = well fitted curve in the direction sought with a large enough effect; inconclusive = small, poorly fitted or top-dose-only effect, or another doubt; inactive = no such curve, though single readings can be large; an effect the other way counts as inactive or inconclusive. Unless noted, % is scaled to controls: 0 for no effect and ±100 for the full control effect.
SMILES,RECQ1 helicase,APEX1 inh,WRN helicase inh,BLM helicase inh,FEN1 inh,PI5P4Ka inh
CC(c1ccccc1)n1c(S(=O)(=O)O)nc2ccccc21 (configuration not stated),7.5%,0.0%,-0.8%,-1.4%,1.8%,-67.1*
O=c1cc(-c2ccccc2Cl)oc2c([N+](=O)[O-])c(O)cc(O)c12,-0.4%[81.1 µM],?,-9.3%,-6.2%[75.6 µM],?,-96.1*
CCn1c2ccccc2c2cc(/C=N/n3c(-c4cc(C)[nH]n4)n[nH]c3=S)ccc21,-15.8%,-1.1%,-12.4%[11.6 µM],-10.6%,?,-59.8*
C=CCc1cccc2cc(C(=O)Nc3ccccc3C(=O)O)c(=O)oc12,-3.3%,-1.3%,?,-7.5%,-5.8%,-60.7*
CCOC(=O)CN1C(=O)S/C(=C\c2ccc(-c3ccc(C(=O)O)c(Cl)c3)o2)C1=O,nt,15µM*,-11.9%[11.6 µM],-2.3%,?,?
COc1ccc(C(=O)OCC(=O)Nc2sccc2C(N)=O)cc1OC,?,0.7%,-8.0%,-4.7%,-1.3%,-7.2
COc1cc2c(NC3CCN(C)CC3)nc(N3CCCN(C)CC3)nc2cc1OCC1CCCCN1 (configuration not stated),nt,nt,nt,nt,20µM*,nt
Cc1cc(C)nc(N/N=C/c2ccccc2)n1,-9.5%,-6.2%,8.1%,-0.8%,-2.6%,nt
Cc1[nH]c2ccccc2c1C(=O)COC(=O)C1CC(=O)N(Cc2ccco2)C1 (configuration not stated),-0.9%,-2.2%,-4.2%,-0.1%,-1.2%,-3.3
CCCCCCCCCCCCCCCC[n+]1cccc(C(=O)N(CC)CC)c1,2.6%,2.5%,4.1%,?,?,-73.2*!
O=C(CSc1ncc2c(n1)-c1ccccc1N(Cc1ccc(F)cc1)S2(=O)=O)c1ccc(Cl)cc1,nt,nt,nt,-3.3%,0.0%,nt
CSc1ccc(-c2sc(Nc3ccccc3)n[n+]2-c2ccccc2)cc1,nt,?,20.5%,74.8%,22.4µM*,-53.2*
N#CC1=C(N)Oc2cc(O)c(Cl)cc2C1c1ccccc1F (configuration not stated),nt,20.9%,-9.0%,-3.2%,8.9%,-64.4*
O=C(Nc1cccc(O)c1)c1ccc2c(c1)C(=O)N(Cc1ccco1)C2=O,nt,-33.0%,-17.7%,-6.8%,-6.8%,-25.8
CCOC(=O)c1c(NC(=O)c2ccoc2C)sc(C)c1C,4.7%,6.7%,3.1%,-3.3%,-9.2%,8.0
CCN(CC)S(=O)(=O)c1ccc(C(=O)NCc2ccc3c(c2)cc(C)n3C)cc1,-18.8%,-5.0%,50.1µM*,-16.6%,?,-3.0
CN(C)C1C(=O)C(C(N)=O)=C(O)[C@@]2(O)C(=O)C3=C(O)c4c(O)ccc(Cl)c4C(O)[C@H]3C[C@@H]12 (some centres not stated),14.0%,8.6%,nt,-12.9%,nt,nt
COc1c(O)c(O)cc2c1oc1c3cc(C)ccc3oc(=O)c21,8.91µM*,?,nt,?,nt,nt
CCOC(=O)c1cccc(NC(=O)NC(C)c2c(-n3cccc3)sc3c2CCN(C)C3)c1 (configuration not stated),nt,nt,nt,-0.9%,-4.9%,nt
CCOc1ccc(CNC(=O)CCCn2c(=O)c3cccn3c3ccc(F)cc32)cc1,nt,nt,nt,-0.8%,-0.4%,nt
Cc1c(OCC(N)=O)ccc2c(-c3ccccc3)cc(=O)oc12,nt,9.8%,50.1µM*,?,?,-4.2
O=C(Nc1ccc(Cl)cc1C(=O)O)c1ccc2c(c1)C(=O)N(Cc1ccco1)C2=O,3.9%,1.2%,-30.0%[57.1 µM],-26.1%,?,-74.6*
O=C1NC(=O)/C(=C/c2cccc([N+](=O)[O-])c2)N1,-1.3%,-0.9%,4.1%,-3.4%,-3.4%,-29.7
Cc1cccc(NC(=O)COc2ccc(/C=C\c3[nH]c(=O)[nH]c(=O)c3[N+](=O)[O-])cc2)c1,?,0.6%,?,?,44.7µM*,-56.5*
Oc1[nH]c(=S)sc1/C=C1\C(c2ccccc2)=Nc2ccccc21,?,0.3%,-30.3%,-10.3%,-3.1%,-73.7*
SMILES,RECQ1 helicase,APEX1 inh,WRN helicase inh,BLM helicase inh,FEN1 inh,PI5P4Ka inh
O=C(N/N=C/c1c[nH]c2ccccc12)c1cc(-c2cccc3ccccc23)n[nH]1,-5.9%,0.3%,-8.3%,-5.8%,-28.8%,-56.0*
S=C(S)O[C@@H]1C[C@@H]2C[C@H]1[C@@H]1CCC[C@H]21,-20.2%,?,nt,0.9%,nt,nt
NC(=O)c1ncn([C@@H]2O[C@H](CNCc3ccc(OCC(=O)Nc4nccs4)cc3)[C@@H](O)[C@H]2O)n1,nt,nt,-4.4%,nt,-0.5%,-64.2*
Cc1ccc(C(=O)OCc2cc(=O)n3nc(-c4cccs4)sc3n2)cc1,nt,nt,nt,-22.4%,0.6%,nt
C=C1CC[C@H](O)C/C1=C/C=C1\CCC[C@]2(C)[C@@H]([C@H](C)CCCC(C)(C)O)CC[C@@H]12,-12.3%,4.5%,nt,-6.4%,nt,nt
O=C(NCc1ccccc1)C(c1ccc(C(F)(F)F)cc1)n1c(=O)c(-c2ccco2)nc2ccccc21 (configuration not stated),nt,nt,-5.4%,nt,nt,?
CCCc1ccc(/C=C2\C(=O)c3ccccc3C(O)=C2C(=O)OCC)cc1,i,-2.0%,nt,-12.1%,nt,nt
O=c1c2ccccc2sn1-c1ccc(S(=O)(=O)N2CCOCC2)cc1,nt,nt,nt,nt,-3.0%,nt
COc1ccc(C2=Nn3c(nnc3-c3cccc(OC)c3)SC2)cc1,-1.4%,-5.3%,nt,1.1%,nt,nt
Cc1cc2c(s1)c(C#N)c(C(=O)NCc1ccccc1F)n2C,nt,-1.6%,nt,nt,nt,nt
CC(C)(C)N1C(=O)c2ccc(C(=O)O)cc2C1=O,i,3.6%,2.4%,-0.3%,-10.1%,?
Cc1cccc(CNC(=O)C2CCN(S(=O)(=O)c3ccc4c(c3)CCCN4C(=O)C3CCC3)CC2)c1,nt,nt,nt,-1.5%,6.1%,nt
COc1cc(C(=O)O[C@@H]2CC3CC[C@]2(C)C3(C)C)ccc1O,0.7%,-8.8%,nt,-15.7%,nt,nt
CC(C)C1C(C#N)=C(N)SC(N)=C1C#N,-1.0%,2.5%,-3.9%,-0.3%,-5.6%,-9.4
CC(C)C[C@H](NC(=O)[C@H](Cc1ccccc1)NC(=O)CNC(=O)[C@H](CCC(=O)O)NC(=O)[C@H](CCCNC(=N)N)NC(=O)[C@H](C)NC(=O)[C@H](C)NC(=O)[C@@H](N)CC(=O)O)C(=O)N[C@@H](CC(=O)O)C(=O)N[C@H](C(=O)N[C@@H](CC(C)C)C(=O)N[C@H](C(=O)N[C@H](C(=O)N[C@@H](CC(C)C)C(=O)N[C@@H](Cc1cnc[nH]1)C(=O)N[C@@H](CCCNC(=N)N)C(=O)N[C@@H](C)C(=O)NCC(=O)N[C@@H](C)C(=O)N[C@@H](CCCNC(=N)N)C(=O)O)C(C)C)C(C)C)[C@@H](C)O,-3.9%,-0.9%,nt,-1.8%,nt,nt
COc1ccc(C=C2SC(=S)NC2=O)c(OC)c1OC,nt,nt,?,nt,-10.0%,-63.5*
CCCCOc1ccc(C(=O)Nc2ccc3c(c2)CCCN3C(=O)c2cccs2)cc1,nt,nt,nt,-6.5%,-11.6%,nt
CCCC(=O)NCCc1c(I)[nH]c2ccc(OC)cc12,i,-0.1%,nt,nt,nt,nt
Cc1ccc(Cn2c(/C=C/c3ccco3)nc3ccccc32)cc1,10.3%,-0.3%,-11.7%,-20.7%,-0.5%,-63.6*
COc1cc(OC)c(NC(=O)Nc2ccc3c(c2)N(C)C(=O)c2ccccc2S3)cc1Cl,nt,nt,nt,-20.0%,-23.2%,nt
Cc1cccc2c1c1ccc3c(c1n2C)C(=O)C=CC3=O,2.7%,?,-8.3%,-19.8%,?,-72.6*
O=[N+]([O-])c1ccc2c(c1N1CCCCC1)=NC1(CCCCC1)[N+]=2[O-],1.8%,-3.8%,-16.2%,-1.8%,-19.5%,-52.7*
